In PubChem BioAssay (Tox21):
Several values for one entry are separate records, joined by “and”; a condition that tells them apart may be missing. Equal entries are not always repeated. Records with an inconclusive call do not appear. Entries that show only a call come without a potency. Some compounds were tested as several samples or in several runs, with calls that do not always agree. Activity calls are given as the source filed them. Calls come from the whole dose curve; as a rule, active = well fitted curve in the direction sought with a large enough effect in the repeat runs; inconclusive = weak or mixed curves; inactive = no such curve, though single readings can be large; an effect the other way counts as inactive or inconclusive.

What was measured:
[1] = target: Cytochrome P450 2D6 (Homo sapiens) (UniProt P10635); test: Cytochrome P450 Family 2 Subfamily D Member 6 (CYP2D6) small molecule antagonists: luciferase reporter qHTS assay (AID 1671196); conditions: P450-Glo CYP2D6 enzyme assay, luciferin luminescence, 1 h; series mostly up to 115 µM; note: nearly all actives have a fitted effect of over 50% in size; note: potency is the fitted concentration of half-maximal effect
Chain of Cytochrome P450 2D6 (Homo sapiens) (P10635 whole entry, looked up): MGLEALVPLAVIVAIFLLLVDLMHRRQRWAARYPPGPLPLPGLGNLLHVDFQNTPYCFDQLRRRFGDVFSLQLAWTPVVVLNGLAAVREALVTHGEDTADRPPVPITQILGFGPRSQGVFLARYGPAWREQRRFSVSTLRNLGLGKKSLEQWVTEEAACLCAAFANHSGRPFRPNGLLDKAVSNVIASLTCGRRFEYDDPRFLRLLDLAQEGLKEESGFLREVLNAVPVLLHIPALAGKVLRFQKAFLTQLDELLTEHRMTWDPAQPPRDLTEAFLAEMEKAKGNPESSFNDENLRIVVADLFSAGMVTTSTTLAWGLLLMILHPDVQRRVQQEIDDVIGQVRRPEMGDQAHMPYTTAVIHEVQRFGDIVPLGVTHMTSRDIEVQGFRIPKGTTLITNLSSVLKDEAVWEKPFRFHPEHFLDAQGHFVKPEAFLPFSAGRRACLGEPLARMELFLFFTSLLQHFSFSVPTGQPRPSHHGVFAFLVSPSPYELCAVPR
Summary of the method: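 Luminescence (RLU), read 20 min after detection reagent, indicated CYP2D6 conversion of proluciferin to luciferin during a 1 h NADPH-dependent reaction at room temperature.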

[2] = target: Cytochrome P450 2C19 (Homo sapiens) (UniProt P33261); test: Cytochrome P450 Family 2 Subfamily C Member 19 (CYP2C19) small molecule antagonists: luciferase reporter qHTS assay (AID 1671197); conditions: P450-Glo CYP2C19 enzyme, luciferin luminescence, 1 h; series mostly up to 115 µM; note: nearly all actives have a fitted effect of over 65% in size; note: potency is the fitted concentration of half-maximal effect
Chain of Cytochrome P450 2C19 (Homo sapiens) (P33261 whole entry, looked up): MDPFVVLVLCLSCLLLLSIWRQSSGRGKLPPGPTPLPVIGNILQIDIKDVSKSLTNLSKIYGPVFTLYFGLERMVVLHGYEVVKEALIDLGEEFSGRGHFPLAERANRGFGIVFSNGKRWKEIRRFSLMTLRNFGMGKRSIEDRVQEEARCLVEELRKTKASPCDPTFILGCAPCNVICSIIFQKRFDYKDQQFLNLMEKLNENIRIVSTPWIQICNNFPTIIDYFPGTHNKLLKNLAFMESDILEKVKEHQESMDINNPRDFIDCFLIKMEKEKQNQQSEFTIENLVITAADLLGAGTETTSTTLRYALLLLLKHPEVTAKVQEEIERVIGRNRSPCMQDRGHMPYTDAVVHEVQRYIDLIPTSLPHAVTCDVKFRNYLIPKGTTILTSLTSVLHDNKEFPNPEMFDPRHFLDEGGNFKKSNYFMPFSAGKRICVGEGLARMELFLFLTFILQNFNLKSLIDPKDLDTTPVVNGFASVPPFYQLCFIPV
Summary of the method: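 Light output is proportional to CYP2C19 activity: proluciferin substrate is converted to luciferin, then detected by a luciferin detection reagent that also stops the 1 h, 37C NADPH-driven reaction. Ketoconazole serves as positive control.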

[3] = target: Cytochrome P450 1A2 (Homo sapiens) (UniProt P05177); test: Cytochrome P450 Family 1 Subfamily A Member 2 (CYP1A2) small molecule antagonists: luciferase reporter qHTS assay (AID 1671199); conditions: P450-Glo CYP1A2 enzyme, luciferin luminescence, 1 h; series mostly up to 115 µM; note: nearly all actives have a fitted effect of over 50% in size; note: potency is the fitted concentration of half-maximal effect
Chain of Cytochrome P450 1A2 (Homo sapiens) (P05177 whole entry, looked up): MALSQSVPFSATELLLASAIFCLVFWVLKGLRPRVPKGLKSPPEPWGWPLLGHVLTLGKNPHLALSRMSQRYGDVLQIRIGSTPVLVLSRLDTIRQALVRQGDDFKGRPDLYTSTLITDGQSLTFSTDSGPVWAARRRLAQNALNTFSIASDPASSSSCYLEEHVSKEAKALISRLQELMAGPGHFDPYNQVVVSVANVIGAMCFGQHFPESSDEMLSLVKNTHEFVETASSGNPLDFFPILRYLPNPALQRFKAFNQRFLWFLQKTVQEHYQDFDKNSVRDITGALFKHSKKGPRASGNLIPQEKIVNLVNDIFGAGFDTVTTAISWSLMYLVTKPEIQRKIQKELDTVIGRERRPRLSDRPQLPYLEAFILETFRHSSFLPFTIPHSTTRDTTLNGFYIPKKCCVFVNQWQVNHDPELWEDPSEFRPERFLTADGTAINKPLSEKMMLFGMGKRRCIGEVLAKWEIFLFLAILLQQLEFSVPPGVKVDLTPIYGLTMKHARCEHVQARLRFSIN
Summary of the method: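 CYP1A2 turnover of a luminogenic substrate was quantified after 1 h with NADPH regeneration at room temperature. Furafylline served as positive control.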

[4] = target: Voltage-gated inwardly rectifying potassium channel KCNH2 (Homo sapiens) (UniProt Q12809); test: Human Ether-a-go-go-Related Gene (hERG) channel small molecule antagonists: fluorescence cell-based qHTS assay (AID 1671200); conditions: hERG-U2OS cells, FluxOR thallium flux fluorescence; series mostly up to 76.8 µM; note: nearly all actives have a fitted effect of over 50% in size; note: potency is the fitted concentration of half-maximal effect;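 for activity change, negative = inhibition: hERG-expressing U2OS cells given a thallium stimulus after FluxOR II dye loading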
Chain of Voltage-gated inwardly rectifying potassium channel KCNH2 (Homo sapiens) (Q12809 whole entry, looked up): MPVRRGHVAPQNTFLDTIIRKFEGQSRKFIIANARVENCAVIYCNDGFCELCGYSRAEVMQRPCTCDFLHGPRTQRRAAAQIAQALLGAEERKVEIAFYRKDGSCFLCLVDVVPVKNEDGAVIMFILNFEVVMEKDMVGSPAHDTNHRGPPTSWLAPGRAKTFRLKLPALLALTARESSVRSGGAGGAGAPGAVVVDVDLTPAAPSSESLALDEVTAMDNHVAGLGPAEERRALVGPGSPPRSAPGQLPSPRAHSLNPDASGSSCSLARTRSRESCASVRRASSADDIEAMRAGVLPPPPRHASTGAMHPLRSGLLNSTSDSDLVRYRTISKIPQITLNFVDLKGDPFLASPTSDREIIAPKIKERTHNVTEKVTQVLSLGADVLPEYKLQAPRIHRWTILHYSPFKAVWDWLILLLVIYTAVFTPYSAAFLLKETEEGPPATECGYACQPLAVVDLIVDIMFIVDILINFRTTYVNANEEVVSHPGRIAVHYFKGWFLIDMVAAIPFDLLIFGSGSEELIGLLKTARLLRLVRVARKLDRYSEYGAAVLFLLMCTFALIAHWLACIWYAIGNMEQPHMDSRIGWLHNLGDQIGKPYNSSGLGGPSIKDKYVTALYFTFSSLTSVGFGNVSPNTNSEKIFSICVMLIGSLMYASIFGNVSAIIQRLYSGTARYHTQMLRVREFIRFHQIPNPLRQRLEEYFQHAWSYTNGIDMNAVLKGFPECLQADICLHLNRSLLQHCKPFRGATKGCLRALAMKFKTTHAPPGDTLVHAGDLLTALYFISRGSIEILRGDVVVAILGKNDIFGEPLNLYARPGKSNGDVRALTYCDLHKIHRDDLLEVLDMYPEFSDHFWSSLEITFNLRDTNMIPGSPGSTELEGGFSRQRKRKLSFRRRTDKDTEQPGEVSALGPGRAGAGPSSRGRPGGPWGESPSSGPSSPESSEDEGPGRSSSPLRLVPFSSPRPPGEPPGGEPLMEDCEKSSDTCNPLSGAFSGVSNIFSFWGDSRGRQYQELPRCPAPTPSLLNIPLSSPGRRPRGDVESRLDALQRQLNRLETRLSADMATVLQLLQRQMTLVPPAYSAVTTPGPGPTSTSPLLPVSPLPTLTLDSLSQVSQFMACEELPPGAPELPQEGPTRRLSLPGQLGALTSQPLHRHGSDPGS
Summary of the method: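 First, 1000 cells per well are seeded and cultured overnight at 37 C. Next, FluxOR II dye is loaded for 1 h at room temperature, protected from light. After 10 more minutes, stimulus is added and fluorescence is read.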

[5] = target: Cytochrome P450 3A4 (Homo sapiens) (UniProt P08684); test: Cytochrome P450 Family 3 Subfamily A Member 4 (CYP3A4) small molecule antagonists: luciferase reporter qHTS assay (AID 1671201); conditions: P450-Glo CYP3A4 enzyme, luciferin luminescence, 1 h; series mostly up to 115 µM; note: nearly all actives have a fitted effect of over 50% in size
Chain of Cytochrome P450 3A4 (Homo sapiens) (P08684 whole entry, looked up): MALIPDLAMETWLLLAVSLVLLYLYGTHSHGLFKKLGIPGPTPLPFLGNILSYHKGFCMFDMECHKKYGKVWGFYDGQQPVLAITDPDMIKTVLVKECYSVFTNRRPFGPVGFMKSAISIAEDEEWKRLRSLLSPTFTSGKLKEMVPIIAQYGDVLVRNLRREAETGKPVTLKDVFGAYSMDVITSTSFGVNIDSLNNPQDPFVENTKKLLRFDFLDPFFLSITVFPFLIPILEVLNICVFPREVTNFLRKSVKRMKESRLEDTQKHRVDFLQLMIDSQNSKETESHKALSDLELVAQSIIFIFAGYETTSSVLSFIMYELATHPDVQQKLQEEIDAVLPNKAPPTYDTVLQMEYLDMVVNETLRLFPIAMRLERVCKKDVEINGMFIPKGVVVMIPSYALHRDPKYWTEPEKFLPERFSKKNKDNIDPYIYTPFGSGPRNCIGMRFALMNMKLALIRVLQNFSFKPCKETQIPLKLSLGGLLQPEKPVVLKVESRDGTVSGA
Summary of the method: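 Enzyme and proluciferin substrate are mixed with test chemicals for 10 min, then NADPH regeneration system drives turnover for 1 h at room temperature. A detection reagent halts the reaction; luminescence after 20 min gives relative activity.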

[6] = target: Cytochrome P450 2C9 (Homo sapiens) (UniProt P11712); test: Cytochrome P450 Family 2 Subfamily C Member 9 (CYP2C9) small molecule antagonists: luciferase reporter qHTS assay (AID 1671198); conditions: P450-Glo CYP2C9 enzyme assay, luciferin luminescence; series mostly up to 115 µM; note: nearly all actives have a fitted effect of over 50% in size; note: potency is the fitted concentration of half-maximal effect
Chain of Cytochrome P450 2C9 (Homo sapiens) (P11712 whole entry, looked up): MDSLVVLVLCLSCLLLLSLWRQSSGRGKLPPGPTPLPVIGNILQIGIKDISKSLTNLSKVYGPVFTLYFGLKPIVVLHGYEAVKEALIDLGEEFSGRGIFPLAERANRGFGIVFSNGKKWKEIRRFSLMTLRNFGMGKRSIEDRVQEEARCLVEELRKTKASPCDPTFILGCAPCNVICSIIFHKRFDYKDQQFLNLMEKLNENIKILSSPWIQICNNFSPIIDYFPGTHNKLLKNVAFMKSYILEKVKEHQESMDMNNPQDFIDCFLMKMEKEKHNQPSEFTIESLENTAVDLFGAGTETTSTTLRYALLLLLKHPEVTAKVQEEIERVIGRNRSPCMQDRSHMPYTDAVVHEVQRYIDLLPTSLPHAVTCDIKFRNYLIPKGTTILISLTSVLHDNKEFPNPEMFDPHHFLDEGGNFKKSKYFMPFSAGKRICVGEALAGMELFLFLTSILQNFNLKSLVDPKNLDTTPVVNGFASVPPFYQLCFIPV
Summary of the method: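 Enzyme-substrate mix preincubated with compound 10 min at room temperature; reaction started with NADPH regeneration solution, 1 h 37C. Luminescent luciferin product read after 20 min detection reagent.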

Row | Structure (SMILES) | Potency [1] | Potency [2] | Potency [3] | Potency [4] | Potency [5] | Potency [6] | activity change, negative = inhibition [6]
1 | Cc1ccc(C)c(O)c1C | inactive | inactive | 28.1 µM (active) and 28.3 µM (active) | inactive | inactive | – | –
2 | O=P(O)(O)O | – | – | – | inactive | – | – | –
3 | Cn1cnc([N+](=O)[O-])c1Sc1ncnc2nc[nH]c12 | 44.5 µM (active) and inactive | – | inactive | inactive | inactive | inactive | –
4 | O=[N+]([O-])c1ccc2c(c1)Cc1ccccc1-2 | inactive | 22.4 µM (active) and 20 µM (active) | 2 µM (active) and 8.94 µM (active) | inactive | inactive | – | –
5 | O=C(/C=C/C=C/c1ccc2c(c1)OCO2)N1CCCCC1 | 63.4 µM (active) and 44.8 µM (active) | – | 28.3 µM (active) and 22.4 µM (active) | inactive | – | 12.7 µM (active) and 35.6 µM (active) | –
6 | c1ccc2c(c1)c1cccc3ccc4cccc2c4c31 | – | 88.8 µM (active) and inactive | 112 nM (active) and 20 nM (active) | inactive | inactive | inactive | –
7 | CC(CCC(=O)O)(c1ccc(O)cc1)c1ccc(O)cc1 | inactive and 25.2 µM (active) | 71.8 µM (active) and 35.6 µM (active) | inactive | inactive | inactive | – | –
8 | O=c1oc(=O)c2cc3c(=O)oc(=O)c3cc12 | inactive | – | inactive | inactive | – | inactive | –
9 | CC(C)=CCC/C(C)=C\CO | – | – | – | inactive | – | – | –
10 | c1ccc2c(c1)Oc1ccccc1S2 | inactive | inactive and 71 µM (active) | 12.8 µM (active) and 8.94 µM (active) | – | inactive | – | –
11 | Cc1cc2nc3c(=O)[nH]c(=O)nc-3n(C[C@H](O)[C@H](O)[C@H](O)CO)c2cc1C | – | – | – | – | inactive | – | -0.762% [at 23.6 µM] (inactive)
12 | CCCC(=O)O | inactive | – | inactive | inactive | inactive | inactive | –
13 | Nc1ccccc1N | 36.4 µM (active) and 7.31 µM (active) | 40.9 µM (active) and 17.8 µM (active) | 2.58 µM (active) and 13.8 µM (active) | inactive | – | – | –
14 | Cc1[nH]c(=O)c(C#N)cc1-c1ccncc1 | inactive | – | 56.4 µM (active) and inactive | – | inactive | 29.1 µM (active) | –
15 | CCCCCCCCCCCO | inactive | 20.5 µM (active) and inactive | – | inactive | inactive | – | –
16 | O=C=Nc1ccc(Cc2ccc(N=C=O)cc2)cc1 | inactive | – | inactive | inactive | – | 6.98 µM (active) | –
17 | CC(C)CC(C)(O)C#CC(C)(O)CC(C)C (centres undefined) | – | – | – | inactive | – | – | –
18 | NNc1ccc(C(=O)O)cc1 | – | 32.1 µM (active) and 40.3 µM (active) | 32.1 µM (active) and 32 µM (active) | inactive | inactive | 10.2 µM (active) | –
19 | OC(CCl)CCl | inactive | inactive | – | inactive | inactive | inactive | –
20 | C#C[C@]1(O)CC[C@H]2[C@@H]3CCC4=Cc5oncc5C[C@]4(C)[C@H]3CC[C@@]21C | – | – | inactive | inactive | – | – | –
21 | O=C(c1ccc(OCCN2CCCCC2)cc1)c1c(-c2ccc(O)cc2)sc2cc(O)ccc12 | – | – | – | 21.9 µM (active) and 43.6 µM (active) | – | – | –
22 | COc1ccc(OC)c(C(O)CNC(=O)CN)c1 (centres undefined) | inactive | 20 µM (active) and 24.5 µM (active) | – | inactive | – | – | –
